The results in this text go back to article PMC7862700, “An all-to-all approach to the identification of sequence-specific readers for epigenetic DNA modifications on cytosine”.

What all share (assay): DAPPL (digital affinity profiling via proximity ligation, sequencing); 10 mM Tris-HCl pH 7.5, 50 mM NaCl, 1 mM DTT, 4% glycerol, room temperature, 30 min; GST-TFs on glutathione beads, 16-mer random dsDNA library, 0.1% formaldehyde crosslink after washing; high values mean tight binding
Details in all cases: protein: recombinant; tags: N-terminal GST; dsDNA, one strand shown

The target of one assay is T1, FLI1 (Homo sapiens, UniProt Q01543 1-452).
T1 sequence: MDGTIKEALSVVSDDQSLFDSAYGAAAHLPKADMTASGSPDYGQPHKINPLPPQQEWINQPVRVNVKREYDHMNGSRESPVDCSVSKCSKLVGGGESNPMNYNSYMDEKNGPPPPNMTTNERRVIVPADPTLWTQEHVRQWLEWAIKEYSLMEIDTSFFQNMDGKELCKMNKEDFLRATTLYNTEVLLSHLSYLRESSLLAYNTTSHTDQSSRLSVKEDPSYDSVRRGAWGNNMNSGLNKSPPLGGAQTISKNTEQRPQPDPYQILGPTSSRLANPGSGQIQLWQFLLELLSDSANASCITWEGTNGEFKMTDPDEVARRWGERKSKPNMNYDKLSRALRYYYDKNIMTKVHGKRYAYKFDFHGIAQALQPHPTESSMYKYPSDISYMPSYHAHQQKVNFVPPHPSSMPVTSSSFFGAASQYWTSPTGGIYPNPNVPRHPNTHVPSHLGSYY
An outline of the steps: (§1)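 Binding signal is given per hexamer as its read frequency for a factor divided by its frequency in the tag-only sample. GST-fused human transcription factors were expressed in yeast, captured on glutathione beads, barcoded with DNA and pooled with that sample, then incubated with 200 nmole of a 16-mer random double-stranded DNA library in Tris/NaCl/DTT/glycerol buffer for 30 min at room temperature. The pools were then washed, crosslinked, proximity-ligated, amplified by PCR and sequenced on an Illumina NextSeq500.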

The target of the next assay is T2, ELK1 (Homo sapiens, UniProt P19419 1-428).
T2 sequence: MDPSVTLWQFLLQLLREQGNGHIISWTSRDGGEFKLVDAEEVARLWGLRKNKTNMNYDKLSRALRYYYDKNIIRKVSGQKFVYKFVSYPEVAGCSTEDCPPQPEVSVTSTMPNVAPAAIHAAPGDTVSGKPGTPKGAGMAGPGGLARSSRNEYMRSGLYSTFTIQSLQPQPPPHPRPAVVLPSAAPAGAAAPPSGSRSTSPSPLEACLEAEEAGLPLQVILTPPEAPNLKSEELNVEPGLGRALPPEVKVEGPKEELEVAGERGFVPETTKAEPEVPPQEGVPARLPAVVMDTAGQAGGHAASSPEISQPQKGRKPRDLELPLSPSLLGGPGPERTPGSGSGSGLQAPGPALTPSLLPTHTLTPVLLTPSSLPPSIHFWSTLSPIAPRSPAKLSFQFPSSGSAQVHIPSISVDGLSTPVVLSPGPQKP
The method in brief:
as §1

The target of the next assay is T3, GABPA (Homo sapiens, UniProt Q06546 1-454).
T3 sequence: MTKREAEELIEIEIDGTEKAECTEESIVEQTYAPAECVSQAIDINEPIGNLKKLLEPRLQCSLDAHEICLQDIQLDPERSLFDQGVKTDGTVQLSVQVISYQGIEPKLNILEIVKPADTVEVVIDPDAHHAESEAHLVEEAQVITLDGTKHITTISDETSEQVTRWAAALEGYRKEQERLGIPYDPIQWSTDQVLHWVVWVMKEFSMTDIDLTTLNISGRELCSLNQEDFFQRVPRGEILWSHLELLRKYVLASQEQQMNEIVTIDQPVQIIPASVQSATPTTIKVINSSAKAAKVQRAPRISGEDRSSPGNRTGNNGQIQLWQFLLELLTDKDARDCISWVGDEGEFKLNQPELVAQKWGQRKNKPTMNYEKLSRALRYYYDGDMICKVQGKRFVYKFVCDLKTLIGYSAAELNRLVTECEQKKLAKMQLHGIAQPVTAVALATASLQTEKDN
The method in brief:
as §1

The next assay addresses T4, ERG (Homo sapiens, UniProt P11308 1-479).
T4 sequence: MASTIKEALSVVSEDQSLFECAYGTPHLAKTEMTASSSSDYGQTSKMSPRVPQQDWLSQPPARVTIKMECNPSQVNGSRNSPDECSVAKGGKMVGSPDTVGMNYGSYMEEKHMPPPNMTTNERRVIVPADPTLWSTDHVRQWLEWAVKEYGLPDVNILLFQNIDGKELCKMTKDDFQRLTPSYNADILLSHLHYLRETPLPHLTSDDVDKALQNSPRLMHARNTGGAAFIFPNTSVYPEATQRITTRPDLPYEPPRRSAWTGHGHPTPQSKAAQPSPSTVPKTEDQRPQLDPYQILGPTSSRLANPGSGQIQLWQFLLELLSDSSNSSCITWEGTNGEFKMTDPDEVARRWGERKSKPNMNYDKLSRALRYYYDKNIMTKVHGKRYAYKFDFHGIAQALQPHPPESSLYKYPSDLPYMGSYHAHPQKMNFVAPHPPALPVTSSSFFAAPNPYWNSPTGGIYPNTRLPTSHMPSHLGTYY
The method in brief: as §1

The target in the next assay is ELF1 (Homo sapiens, UniProt P32519 1-619). The method in brief: as §1
Chain of ELF1 (P32519 whole entry): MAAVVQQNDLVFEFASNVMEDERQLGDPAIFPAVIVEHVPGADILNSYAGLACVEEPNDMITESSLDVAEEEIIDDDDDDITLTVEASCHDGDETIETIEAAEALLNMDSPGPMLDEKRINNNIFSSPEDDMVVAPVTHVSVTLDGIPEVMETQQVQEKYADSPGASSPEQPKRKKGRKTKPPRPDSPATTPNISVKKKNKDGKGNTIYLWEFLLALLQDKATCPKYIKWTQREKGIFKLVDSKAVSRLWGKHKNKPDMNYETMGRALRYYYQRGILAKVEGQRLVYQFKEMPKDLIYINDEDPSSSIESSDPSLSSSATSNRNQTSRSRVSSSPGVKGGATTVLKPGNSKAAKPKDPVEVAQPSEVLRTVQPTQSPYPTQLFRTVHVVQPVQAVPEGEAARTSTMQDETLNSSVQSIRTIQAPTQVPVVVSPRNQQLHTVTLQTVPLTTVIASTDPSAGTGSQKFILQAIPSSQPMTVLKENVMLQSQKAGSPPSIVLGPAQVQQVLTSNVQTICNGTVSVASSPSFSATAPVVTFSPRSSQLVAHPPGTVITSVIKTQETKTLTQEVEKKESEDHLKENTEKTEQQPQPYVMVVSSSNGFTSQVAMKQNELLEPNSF
The next assay concerns the target T5, EHF (Homo sapiens, UniProt Q9NZC4 1-300).
T5 sequence: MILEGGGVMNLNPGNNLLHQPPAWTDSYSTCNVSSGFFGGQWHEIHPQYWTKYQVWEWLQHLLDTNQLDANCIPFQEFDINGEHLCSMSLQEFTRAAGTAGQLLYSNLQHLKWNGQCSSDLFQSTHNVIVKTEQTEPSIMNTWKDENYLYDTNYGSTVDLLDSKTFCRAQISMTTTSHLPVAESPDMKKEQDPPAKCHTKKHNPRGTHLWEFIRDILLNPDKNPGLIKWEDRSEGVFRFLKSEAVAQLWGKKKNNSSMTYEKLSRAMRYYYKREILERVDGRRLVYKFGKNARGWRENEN
The method in brief: as §1

A further assay has as its target SPI1 (Homo sapiens, UniProt P17947 1-270). An outline of the steps: as §1
The target in a further assay is SPIB (Homo sapiens, UniProt Q01892 1-262). An outline of the steps:
as §1

In a further assay the target is T6, ELK3 (Homo sapiens, UniProt P41970 1-407).
T6 sequence: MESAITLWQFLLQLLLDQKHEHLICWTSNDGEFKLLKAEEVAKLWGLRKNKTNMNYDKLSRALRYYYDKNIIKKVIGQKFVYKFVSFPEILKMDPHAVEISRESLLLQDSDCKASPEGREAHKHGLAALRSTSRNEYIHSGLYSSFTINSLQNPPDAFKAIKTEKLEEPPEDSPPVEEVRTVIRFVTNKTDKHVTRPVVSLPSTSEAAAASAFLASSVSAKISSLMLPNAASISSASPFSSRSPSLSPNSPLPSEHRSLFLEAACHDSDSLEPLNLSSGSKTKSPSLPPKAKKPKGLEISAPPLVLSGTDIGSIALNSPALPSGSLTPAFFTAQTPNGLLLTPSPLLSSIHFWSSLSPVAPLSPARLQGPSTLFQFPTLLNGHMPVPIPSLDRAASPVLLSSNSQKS
The method in brief:
as §1

Chain of SPIB (Q01892 whole entry): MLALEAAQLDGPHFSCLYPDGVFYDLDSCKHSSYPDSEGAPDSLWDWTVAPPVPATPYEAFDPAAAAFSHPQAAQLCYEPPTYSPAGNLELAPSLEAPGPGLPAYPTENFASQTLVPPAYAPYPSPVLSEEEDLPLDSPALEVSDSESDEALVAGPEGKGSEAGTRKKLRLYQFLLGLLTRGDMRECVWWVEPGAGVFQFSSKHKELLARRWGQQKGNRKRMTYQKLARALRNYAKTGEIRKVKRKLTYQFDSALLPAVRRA

As for ACTAAC, the binding signal with FLI1 was 1.21 fold enrichment (6-mer frequency, TF over GST control); with ELK1, 1.3 fold enrichment (6-mer frequency, TF over GST control); in the assay with GABPA it was 1.26 fold enrichment (6-mer frequency, TF over GST control); with ERG it was 1.32 fold enrichment (6-mer frequency, TF over GST control); with ELF1, 1.3 fold enrichment (6-mer frequency, TF over GST control); in the assay with EHF, 1.27 fold enrichment (6-mer frequency, TF over GST control). Further, the binding signal was 1.33 fold enrichment (6-mer frequency, TF over GST control) in the assay with SPI1; 1.24 fold enrichment (6-mer frequency, TF over GST control) in the assay with SPIB; 1.25 fold enrichment (6-mer frequency, TF over GST control) with ELK3.

ATTCGT: the binding signal in the assay with FLI1 was 1.24 fold enrichment (6-mer frequency, TF over GST control); in the assay with ELK1, 1.24 fold enrichment (6-mer frequency, TF over GST control); in the assay with GABPA it was 1.05 fold enrichment (6-mer frequency, TF over GST control); with ERG, 1.15 fold enrichment (6-mer frequency, TF over GST control); with ELF1, 1.17 fold enrichment (6-mer frequency, TF over GST control); with EHF, 1.08 fold enrichment (6-mer frequency, TF over GST control). Also, the binding signal with SPI1 was 1.11 fold enrichment (6-mer frequency, TF over GST control); in the assay with SPIB, 1.27 fold enrichment (6-mer frequency, TF over GST control); with ELK3, 1.08 fold enrichment (6-mer frequency, TF over GST control).

Take AAGTCC: the binding signal was 1.21 fold enrichment (6-mer frequency, TF over GST control) with FLI1; 1.31 fold enrichment (6-mer frequency, TF over GST control) with ELK1; 1.18 fold enrichment (6-mer frequency, TF over GST control) in the assay with GABPA; 1.35 fold enrichment (6-mer frequency, TF over GST control) with ERG; 1.23 fold enrichment (6-mer frequency, TF over GST control) with ELF1; 1.27 fold enrichment (6-mer frequency, TF over GST control) in the assay with EHF. Also, the binding signal is 1.36 fold enrichment (6-mer frequency, TF over GST control) in the assay with SPI1; 1.28 fold enrichment (6-mer frequency, TF over GST control) in the assay with SPIB; 1.27 fold enrichment (6-mer frequency, TF over GST control) with ELK3.

As for AATCAA, the binding signal is 1.1 fold enrichment (6-mer frequency, TF over GST control) in the assay with FLI1; 1.18 fold enrichment (6-mer frequency, TF over GST control) with ELK1; 1.15 fold enrichment (6-mer frequency, TF over GST control) in the assay with GABPA; 1.21 fold enrichment (6-mer frequency, TF over GST control) in the assay with ERG; 1.17 fold enrichment (6-mer frequency, TF over GST control) with ELF1; 1.12 fold enrichment (6-mer frequency, TF over GST control) with EHF. Also, the binding signal in the assay with SPI1 is 1.15 fold enrichment (6-mer frequency, TF over GST control); with SPIB it was 1.14 fold enrichment (6-mer frequency, TF over GST control); in the assay with ELK3 it was 1.14 fold enrichment (6-mer frequency, TF over GST control).

Take CCTATA: the binding signal with FLI1 is 1.35 fold enrichment (6-mer frequency, TF over GST control); with ELK1, 1.29 fold enrichment (6-mer frequency, TF over GST control); with GABPA it was 1.42 fold enrichment (6-mer frequency, TF over GST control); with ERG, 1.3 fold enrichment (6-mer frequency, TF over GST control); in the assay with ELF1 it was 1.39 fold enrichment (6-mer frequency, TF over GST control); with EHF it was 1.28 fold enrichment (6-mer frequency, TF over GST control). The binding signal is 1.28 fold enrichment (6-mer frequency, TF over GST control) with SPI1; 1.34 fold enrichment (6-mer frequency, TF over GST control) with SPIB; 1.32 fold enrichment (6-mer frequency, TF over GST control) with ELK3.

Consider CCGTCT, for which the binding signal in the assay with FLI1 is 1.41 fold enrichment (6-mer frequency, TF over GST control); with ELK1, 1.32 fold enrichment (6-mer frequency, TF over GST control); with GABPA, 1.43 fold enrichment (6-mer frequency, TF over GST control); in the assay with ERG it was 1.28 fold enrichment (6-mer frequency, TF over GST control); with ELF1, 1.46 fold enrichment (6-mer frequency, TF over GST control); in the assay with EHF it was 1.34 fold enrichment (6-mer frequency, TF over GST control). The binding signal was 1.43 fold enrichment (6-mer frequency, TF over GST control) in the assay with SPI1; 1.45 fold enrichment (6-mer frequency, TF over GST control) in the assay with SPIB; 1.36 fold enrichment (6-mer frequency, TF over GST control) with ELK3.

As for AATAGT, the binding signal was 1.21 fold enrichment (6-mer frequency, TF over GST control) with FLI1; 1.2 fold enrichment (6-mer frequency, TF over GST control) in the assay with ELK1; 1.2 fold enrichment (6-mer frequency, TF over GST control) with GABPA; 1.31 fold enrichment (6-mer frequency, TF over GST control) in the assay with ERG; 1.19 fold enrichment (6-mer frequency, TF over GST control) with ELF1; 1.23 fold enrichment (6-mer frequency, TF over GST control) with EHF. Moreover, the binding signal was 1.17 fold enrichment (6-mer frequency, TF over GST control) with SPI1; 1.22 fold enrichment (6-mer frequency, TF over GST control) with SPIB; 1.11 fold enrichment (6-mer frequency, TF over GST control) with ELK3.
